Source: PubChem
Shiga toxin inh: Shiga toxin inhibition. Vero cells, Shiga toxin protein synthesis inhibition reporter. inhibition, % at 38.7 µM. 290,000 tested, 9.2% active. AID 2315; in the data active = inhibition mostly above about 28%, no sharp cut-off; inactive = mostly below about 43%; note: 0% is about no effect
Pf growth 48h: P. falciparum growth inhibition at 48 hours (one generation). AID 504832. 310,000 tested, 5.9% active. Potency, µM (doses to about 28.7 µM), for the others: at the highest dose activity change, negative = inhibition, usual class: inhibitors. P. falciparum luciferase growth in erythrocytes, 48 h; note: potency is the fitted concentration of half-maximal effect; % is set by controls: 0 for no effect and ±100 for the full control effect
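Luciferase-expressing P. falciparum in infected erythrocytes (2% hematocrit, 0.1% parasitemia final) in RPMI 1640/0.5% Albumax were exposed to compound for 48 hours at 37 C, 5% CO2; growth read as luminescence.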
Pf growth 96h: P. falciparum growth inhibition at 96 hours. P. falciparum luciferase reporter growth, 96 h. Potency, µM (doses to about 28.7 µM), for the others: top-dose activity change, negative = inhibition, actives largely listed as inhibitors. 320,000 tested, 6.9% active; note: potency is the fitted concentration of half-maximal effect; % is set by controls: 0 for no effect and ±100 for the full control effect
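Delayed-death screen, second-generation endpoint: infected erythrocytes, 2% hematocrit, 0.05% parasitemia final; 96 hours at 37 C, 5% CO2; luciferase detection reagent; luminescence decrease equals reduced growth.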
CHX counter: counter-screen hit for Shiga toxin inhibitors, cycloheximide; cell reporter, cycloheximide protein synthesis inhibition counterscreen; max response, %; 300,000 tested, 12% active; AID 2314; in the data active = max response mostly above about 13%, no sharp cut-off; inactive = mostly below about 14%; note: read at 38.3 µM for the half of the compounds with a filed dose; 0% is about no effect
HCV inhibitor: blocks hepatitis C virus. Potency, µM (titrated, usually from 41.8 µM), inactives show top-dose activity change, negative = inhibition, usual class: inhibitors. 340,000 tested, 3.4% active. Huh7.5.1 HCVcc-Cre infection, luciferase reporter, 44 h; note: potency is the fitted concentration of half-maximal effect; % is set by controls: 0 for no effect and ±100 for the full control effect
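Compounds are dispensed onto cells plated 4 h earlier at 1,000 per well, with HCVcc-Cre virus (about 0.5 moi) added next. Following 44 h of culture, luminescent signal is measured for 15 sec after 15 min with substrate at room temperature.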
HCMV inh: human cytomegalovirus inhibition. HFF cells, HCMV-luciferase reporter, 72 h; active compounds read low. activity change, negative = inhibition, % at 57.5 µM. 410,000 tested, 4.5% active; in the data active = activity change below about -60%; inconclusive = no clear call, values can overlap the other calls; inactive = above about -39%; note: % is set by controls: 0 for no effect and ±100 for the full control effect
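Two-dose cell screen: HFF monolayers treated with compounds and infected with luciferase-expressing HCMV at 1 PFU/cell, 72 h at 37C, then lysed for luciferase measurement.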
Numbers without * were called inactive; i = inactive; u = inconclusive; x = no result shown; + = active, no number. This is a sample that favours compounds with a hit; in the whole collection about 21% have one here. Unless noted, calls come from the whole dose curve; as a rule, active = well fitted inhibition curve with a large enough effect; inconclusive = small, poorly fitted or top-dose-only effect, or another doubt; inactive = no such curve, though single readings can be large or run the other way.

SMILES | Shiga toxin inh | Pf growth 48h | Pf growth 96h | CHX counter | HCV inhibitor | HCMV inh
CC1=NN(C(=O)c2ccc(Br)cc2)C(O)(C(F)(F)OC(F)(F)F)C1 (configuration not stated) | 29.1 | 4.65µM* | u | 16.6* | 8.9% | 5.6
CCCOc1ccc(C(=O)Nc2c(C(=O)c3ccc(C)cc3)oc3ccccc23)cc1 | x | x | x | x | x | -14.6
O=c1sc(/C=N/Nc2ccccc2)c(Cl)n1Cc1ccccc1 | + | u | u | 33.1* | -0.5% | -24.3
CCC(=O)N1CCc2cc(S(=O)(=O)NC(CC(C)C)C(=O)NCc3cccc(OC)c3)ccc21 (configuration not stated) | x | x | x | x | x | -3.5
Cc1cccc(-n2c(SCC(=O)NCc3ccc4c(c3)OCO4)nc3ccccc3c2=O)c1 | 17.7 | u | u | -4.7 | u | u
CCOC(=O)Cc1csc(NC(=O)C(C)c2ccc([N+](=O)[O-])cc2)n1 (configuration not stated) | 11.8 | 9.28µM* | 22.7% | -1.2 | -6.3% | -36.8
COc1ccc(-c2cccc(-c3cc(=O)oc4cc(OC)c(OC)c(OC)c34)c2)cc1 | i | x | x | 25.7 | u | 1.9
Nc1nonc1-n1nnc(C(=O)N/N=C/c2ccco2)c1CSc1ccccc1 | 14.9 | 23.5% | 62.5% | -3.3 | 0.4% | -5.3
Cc1cc(C(=O)Nc2ccccc2)oc(=O)c1 | 44.8* | 111.3% | 172.2% | 48.2* | -2.0% | 49.7
COc1ccc(C2C=CC(=O)CC2)c(OC)c1 (configuration not stated) | x | x | x | x | x | -8.5
COC(=O)C1=C(C)NC(C)=C(C(=O)OCCN(C)Cc2ccccc2)C1c1cccc([N+](=O)[O-])c1 (configuration not stated) | -16.0 | 1.65µM* | 2.08µM* | -2.9 | 36.1% | 3.9
Cc1nn2c(=O)cc(COC(=O)c3ccco3)nc2s1 | x | x | x | x | x | -1.6
COc1ccccc1Oc1ccc2c(c1)C(=O)N(CC1CCCO1)C2=O (configuration not stated) | 46.0* | 19.1% | 19.2% | 36.8* | -13.0% | -5.5
CCOc1ccc(NC(=O)CC2C(=O)N(c3ccc(OC)cc3)C(=O)N2CCC2=CCCCC2)cc1 (configuration not stated) | x | x | x | x | x | 3.4
CC(C)(C)c1ccc(S(=O)(=O)NCc2ccccn2)cc1 | 48.2 | 10.0% | -0.1% | 18.0* | 8.7% | -1.3
Cc1nn(C)c(C)c1C1Nc2ccccc2C(=O)N1O (configuration not stated) | 42.2 | 28.2% | 31.5% | 16.1* | 14.7% | 72.0
O=C1CCN(S(=O)(=O)c2ccccc2)CCN1CCOCc1ccc(C(F)(F)F)cc1 | -7.8 | -6.1% | -14.1% | -3.3 | 10µM* | -34.1
COc1cccc(N2C(=O)NC(=O)/C(=C/c3ccc4c(c3)Cc3ccccc3-4)C2=O)c1 | 40.2 | 25.0% | -10.3% | 19.2* | 13.0% | 15.0
CCS(=O)(=O)c1ncc(Cl)c(C(=O)Nc2ccc(S(=O)(=O)N3CCC(C)CC3)cc2)n1 | -13.3 | 15.2% | 64.0% | -1.4 | u | -99.6*
Cc1sc2ncn(CC(=O)Nc3ccc(F)cc3Cl)c(=O)c2c1S(=O)(=O)N1CCN(c2ncccn2)CC1 | x | x | x | x | x | 8.1
Cc1nnc(Oc2ccc([N+](=O)[O-])cc2)c2ccccc12 | 30.0 | 66.9% | 40.0% | 11.1 | -2.2% | -96.4*
CC(C)[C@H](N)c1nnc2n1N=C(c1ccc(Cl)cc1)CS2 | -10.7 | -3.6% | -1.0% | -1.8 | -1.8% | 52.5
Cc1[nH]c2ccccc2c1C(=O)C(=O)NCCc1c[nH]c2ccccc12 | -5.2 | -9.6% | u | -3.9 | -18.8% | 12.1
CC[N+](CC)(CCNC(=O)C(=O)NCC[N+](CC)(CC)Cc1ccccc1Cl)Cc1ccccc1Cl | x | u | 6.01µM* | x | x | x
Cc1nn(-c2ccccc2)c(C)c1C(=O)OCC(=O)N(C)c1c(N)n(Cc2ccccc2)c(=O)[nH]c1=O | x | u | 11.7µM* | x | 21.1% | -38.2
SMILES | Shiga toxin inh | Pf growth 48h | Pf growth 96h | CHX counter | HCV inhibitor | HCMV inh
CCCCc1c(-c2ccc(F)cc2)ncn1CCc1ccccc1OC | x | x | x | x | x | -61.8*
CC(=O)c1cccc(NC(=O)C(C)OC(=O)c2cccc(S(=O)(=O)N3CCN(C)CC3)c2)c1 (configuration not stated) | x | u | u | x | 21.7% | 33.8
CCn1c(C)nc2cc(C(=O)NNC(=S)Nc3ccc(Cl)cc3Cl)ccc21 | 10.9 | -0.3% | u | 16.4* | 13.1% | -38.3
CNS(=O)(=O)c1ccc(C(C)(C)C)cc1 | -9.6 | 122.0% | 257.9% | -1.8 | -6.8% | -32.3
CC(C)(CNC(=O)C1c2ccccc2-c2ccccc21)N1CCOCC1 | 2.6 | u | -12.8% | -0.9 | -0.8% | -5.7
CCOC(=O)C1=C(CC)OC(N)=C(C#N)C1c1cccs1 (configuration not stated) | -11.4 | -18.8% | x | 4.7 | 3.5% | 32.3
Cc1cc(NCCOCCO)n2c(nc3ccccc32)c1C#N | -13.9 | u | 1.85µM* | 4.5 | -5.9% | 13.5
CC1(C)CC(=O)C=C(C(=O)N2CCCC(C(=O)c3cccc(Cl)c3)C2)O1 (configuration not stated) | -1.3 | -18.8% | u | -2.5 | -2.2% | 10.4
CCOC(=O)c1c(S(=O)(=O)N2CCC(C(=O)N3CCN(c4ccccc4F)CC3)CC2)c(C)n(C)c1C | x | x | x | x | x | -8.7
CCC[C@H]1[C@@H](NC(=O)Nc2ccc(C(C)C)cc2)CC[C@@]23CCCN2C(=O)CCC[C@@H]13 | x | x | x | x | x | 9.7
Brc1ccc(CSc2nnc(-c3ccccn3)n2Cc2ccco2)cc1 | 11.0 | u | 3.7µM* | -3.4 | x | u
CCOC(=O)C1CCCN(S(=O)(=O)c2cc(OCC(=O)NC3CCCCC3)c(C)cc2Cl)C1 (configuration not stated) | -14.3 | x | 0.465µM* | 15.6 | u | -25.6
O=C(CNC(=O)c1ccco1)Nc1ccc2c(c1)OCCO2 | x | 126.4% | 213.0% | x | 11.5% | 72.6
CCC1=NN(C(=O)c2ccc(Br)cc2)C(O)(c2ccc(C)cc2)C1 (configuration not stated) | 31.9* | 30.6% | -17.2% | 32.8* | -8.1% | 0.5
CC(C)N1C(=O)c2ccccc2N(Cc2ccccc2)S1(=O)=O | 58.9 | -17.0% | 3.2% | 3.3 | -15.5% | -61.6*
Clc1cccc(N2CCN(c3nc4ccccc4n4cnnc34)CC2)c1 | x | x | x | x | x | -2.7
CSc1ccccc1OCc1cc(C(=O)N(C)C2CCCc3ccccc32)no1 (configuration not stated) | 50.4* | u | 19.6% | 34.9 | u | -33.3
CN(C(=O)COC(=O)C1COc2ccccc2O1)C1(C#N)CCCCC1 (configuration not stated) | x | -0.3% | 22.0% | x | 3.6% | u
O=C1/C(=C\c2ccccc2)CCC/C1=C/c1ccccc1 | x | x | x | x | -7.6% | -40.0
CC1CCCC(C)N1C(=O)c1ccccc1 (configuration not stated) | x | x | x | x | x | 23.1
COc1cc(C2c3cc4c(cc3C(OC3OC5COC(c6cccs6)OC5C(O)C3O)C3COC(=O)C23)OCO4)cc(OC)c1O (configuration not stated) | -7.0 | u | u | -0.9 | -30.7% | -98.7*
O=S(=O)(NCc1c(Cl)cccc1Oc1ccccc1)c1ccc(F)cc1 | -0.9 | 9.28µM* | u | -1.1 | 1.9% | -10.3
COC(=O)c1ccc2nc(Nc3nc4c(F)cc(F)cc4s3)sc2c1 | -14.5 | 39.0% | -26.8% | 57.2* | 2.3% | -70.4*
